Hits are enriched below; roughly 11% of the tested compounds scored in any of these assays.
PI5P4K alpha inh: inhibitors of human PI5P4K alpha; P48426; PI5P4Kalpha enzyme, ADP-Glo luminescence, 60 min; stronger effect = lower value; max response, %; actives 1.2% (n = 330,000); active = max response of -50% or lower; inconclusive = between -30% and -50%; inactive = -30% or higher; also: value at the top dose of about 77 µM; % is scaled to controls: 0 for no effect and ±100 for the full control effect
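ADP-Glo luminescence end-point read after a 60 min room-temperature kinase reaction of PI5P4Kalpha plus substrate, initiated with ATP at 5 microM final. Buffer: 0.038 M HEPES pH 7.4, EGTA, 0.1% CHAPS, 5% DMSO.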
JMJD2A Tudor inh: inhibitors of human JMJD2A Tudor domain; O75164; actives 4.4% (n = 390,000); AlphaScreen JMJD2A-Tudor / H3K4me3 peptide binding; Potency, µM (top dose mostly 114 µM), inactives show at the highest dose activity change, negative = inhibition, usual class: inhibitors; also: potency is read from the fitted curve at half-maximal effect; % is scaled to controls: 0 for no effect and ±100 for the full control effect; nearly all actives have a fitted effect of over 50% in size
Target sequence (O75164 whole entry, looked up, the tested form may be a part): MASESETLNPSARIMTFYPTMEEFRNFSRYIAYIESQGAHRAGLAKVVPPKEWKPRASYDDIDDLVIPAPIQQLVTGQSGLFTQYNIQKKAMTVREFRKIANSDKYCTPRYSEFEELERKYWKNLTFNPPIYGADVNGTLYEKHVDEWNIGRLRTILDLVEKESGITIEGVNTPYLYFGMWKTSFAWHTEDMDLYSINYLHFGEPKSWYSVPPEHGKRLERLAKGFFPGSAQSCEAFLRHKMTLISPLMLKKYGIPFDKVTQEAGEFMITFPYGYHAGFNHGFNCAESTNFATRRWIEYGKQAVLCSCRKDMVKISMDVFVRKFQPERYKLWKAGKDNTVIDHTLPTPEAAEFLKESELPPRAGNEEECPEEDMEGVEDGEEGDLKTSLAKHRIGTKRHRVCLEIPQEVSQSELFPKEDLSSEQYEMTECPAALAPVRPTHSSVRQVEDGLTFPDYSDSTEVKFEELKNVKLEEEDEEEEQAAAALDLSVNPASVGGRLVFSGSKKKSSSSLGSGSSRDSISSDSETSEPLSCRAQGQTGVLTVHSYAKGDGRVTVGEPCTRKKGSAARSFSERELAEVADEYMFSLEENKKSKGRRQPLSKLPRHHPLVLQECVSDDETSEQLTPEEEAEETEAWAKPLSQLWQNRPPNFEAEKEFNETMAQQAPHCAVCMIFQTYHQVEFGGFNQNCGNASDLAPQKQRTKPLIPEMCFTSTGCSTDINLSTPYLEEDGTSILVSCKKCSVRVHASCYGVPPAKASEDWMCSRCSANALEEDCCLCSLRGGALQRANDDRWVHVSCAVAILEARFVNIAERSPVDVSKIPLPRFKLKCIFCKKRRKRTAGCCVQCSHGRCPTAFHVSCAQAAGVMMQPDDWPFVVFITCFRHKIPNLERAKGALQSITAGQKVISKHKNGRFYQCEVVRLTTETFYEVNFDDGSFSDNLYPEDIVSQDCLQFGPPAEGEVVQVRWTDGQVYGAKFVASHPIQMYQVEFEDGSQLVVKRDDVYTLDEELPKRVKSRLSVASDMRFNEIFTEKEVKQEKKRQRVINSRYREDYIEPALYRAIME
L3MBTL1 inh: L3MBTL1 (human) inhibition | Q9Y468 | actives 0.66% (n = 230,000) | AlphaScreen L3MBTL1–H3K9me1 peptide binding | Potency, µM (highest dose often 57.1 µM), for inactives: at the highest dose activity, negative = inhibition, most hits filed as inhibitors; also: potency is read from the fitted curve at half-maximal effect; % is scaled to controls: 0 for no effect and ±100 for the full control effect; nearly all actives have a fitted effect of over 60% in size
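AlphaScreen assay: L3MBTL1 (50 nM final) was preincubated 30 min at room temperature with biotinylated H3(1-15)K9me1 peptide (75 nM final), then 30 min with library compounds; streptavidin donor and nickel chelate acceptor beads (10 ug/mL final) added, 30 min dark.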
HP1b binding inh: HP1-beta chromodomain-methylated histone interaction inhibition. P83916. AlphaScreen HP1-beta / biotin-H3K9me3 peptide binding. Potency, µM (doses to about 114 µM), without a hit: at the top dose activity change, negative = inhibition, hits mostly inhibitors. actives 0.56% (n = 390,000). AID 540317; also: potency is read from the fitted curve at half-maximal effect; nearly all actives have a fitted effect of over 70% in size
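AlphaScreen: HP1-beta (50 nM) preformed 30 min with biotin-H3(1-18)K9me3 peptide (50 nM) in PBS pH 7.4, 0.01% Tween-20. Compound added for 30 min at RT, then streptavidin donor/nickel chelate acceptor beads (10 ug/mL) for 30 min.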
G9a inh: G9a (human) methyltransferase inhibition; AID 504332; Q96KQ7; actives 8.8% (n = 350,000); G9a H3K9 monomethylation, AlphaScreen, 2 h; Potency, µM (doses to about 102 µM), for inactives: at the highest dose activity, negative = inhibition, hits mostly inhibitors; also: potency is read from the fitted curve at half-maximal effect; % is scaled to controls: 0 for no effect and ±100 for the full control effect; nearly all actives have a fitted effect of over 75% in size
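Signal arises when biotinylated H3K9 peptide, once monomethylated, bridges streptavidin donor and antibody-captured acceptor beads. Enzyme at 20 nM was preincubated 15 min with test compounds; peptide 500 nM and SAM 20 uM then reacted for 2 h.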
BAZ2B inh: inhibitors of human BAZ2B bromodomain | AlphaScreen BAZ2B-H3K14Ac peptide displacement | actives 4.4% (n = 360,000) | AID 504333 | Q9UIF8 | Potency, µM (titrated, usually from 114 µM), without a hit: top-dose activity change, negative = inhibition, most hits filed as inhibitors; also: potency is read from the fitted curve at half-maximal effect; % is scaled to controls: 0 for no effect and ±100 for the full control effect; nearly all actives have a fitted effect of over 60% in size
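AlphaScreen luminescence quantifies BAZ2B engagement of H3K14Ac peptide; the protein and biotinylated peptide are both at 50 nM final, buffer PBS pH 7.4 with 0.01% Tween-20, all steps at room temperature.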
* marks the source's active call; other numbers are inactive results; ? = inconclusive; nt = no result shown; ! = repeats disagree; [ ] = another dose, or the depositor's remark. Unless noted, calls follow the shape of the dose curve; as a rule, active = well fitted inhibition curve with a large enough effect; inconclusive = small, poorly fitted or top-dose-only effect; inactive = no such curve, though single readings can be large or run the other way.

SMILES	PI5P4K alpha inh	JMJD2A Tudor inh	L3MBTL1 inh	HP1b binding inh	G9a inh	BAZ2B inh
CN(CC(=O)Nc1ncn[nH]1)S(=O)(=O)c1ccc(Cl)cc1	4.8	?	nt	29.6%	89.1µM*	50.1µM*
CCOC(=O)c1ncn2c1C(=O)OC2(C)C	-6.9	17.8µM*	-7.5%	7.8%	?	?
CC1c2ccccc2SC(CCCN(C)C)c2ccccc21 (centres undefined)	-1.5	-10.0%	-6.8%	9.5%	56.2µM*	1.5%
Cc1cc(C)cc(-n2c(SCC(N)=O)nc3c([nH]c4ccccc43)c2=O)c1	nt	-16.5%	nt	22.1%[57 µM]	3.0%[59 µM]	-13.0%
CCc1nnc(NC(=O)CC(=O)Nc2ccccc2C(=O)O)s1	nt	?	3.2%	14.5%	0.5%[59 µM]	8.5%
FC(F)(F)c1cccc(OCCN2CCN(Cc3ccccc3)CC2)c1	0.9	0.891µM*	-0.2%	?	11.2µM*	50.1µM*
NC(=O)c1sc2nc(N3CCOCC3)c3c(c2c1N)CCCC3	?	?	nt	-7.1%	70.8µM*	?
Cc1ccc(NC(=O)c2cccs2)cc1	nt	0.0%	nt	16.5%	-6.0%[12.7 µM]	-0.8%
COc1ccccc1CCNC(=O)C(=O)NCC(c1ccco1)S(=O)(=O)c1ccc(C)cc1 (centres undefined)	nt	-8.8%	nt	41.8%	2.1%[59 µM]	-2.3%
O=c1oc2ccccc2nc1/C=C(\O)c1ccccc1	-3.3	-3.7%	nt	50.5%	nt	?
CN(C)c1ccc(/C=C2\SC(=S)N(Nc3ncc(C(F)(F)F)cc3Cl)C2=O)cc1	nt	-32.6%	-11.4%	-5.3%	?	?
CCOC(=O)C(=NCCCN1CCOCC1)NNc1cccc(C(F)(F)F)c1	6.7	-32.9%	nt	-17.6%	50.1µM*	?
CCOC(=O)c1c(NC(=O)C(Sc2ccccc2)c2ccccc2)sc(C(=O)N(C)C)c1C (centres undefined)	13.1	-31.0%	-11.8%	9.0%	24.8%[59 µM]	-5.0%
CN(C)CCCCOc1ccc(F)cc1	0.7	0.891µM*	nt	?	8.91µM*	79.4µM*
Cc1cc(CNc2ncnc3ccc(-c4ccc5c(c4)OCO5)cc23)c(C)o1	nt	-33.3%	nt	nt	nt	nt
CCc1ccc(NC(=O)N(CCN2CCOCC2)Cc2ccc3c(c2)CCCN3CC)cc1	nt	22.4µM*	nt	28.2µM*	31.6µM*	?
O=Cc1ccc(Sc2nnc(-c3ccccc3)o2)c([N+](=O)[O-])c1	nt	?	nt	-29.6%	39.8µM*	44.7µM*
COc1ccc2cc(CNc3ccccc3)c(=O)n(CC(=O)Nc3ccc(C)cc3C)c2c1	nt	-10.3%	nt	24.3%	-1.5%[59 µM]	-31.3%
CC(=O)NC(c1ccccc1)c1cc([N+](=O)[O-])c2cccnc2c1O (centres undefined)	-28.8	10µM*	7.08µM*	-3.0%	10µM*	3.55µM*
COc1ccc(N/N=C(/N=Nc2nc(C)cc(=O)[nH]2)c2ccccc2)cc1	-1.3	?	nt	15.8µM*	?	7.08µM*
CCOC(=O)C1CCCN(C(=O)CSCc2ccccc2)C1 (centres undefined)	-3.0	7.3%	-2.8%	28.4%	4.1%[12.7 µM]	-0.6%
Cc1nc2cccnc2n1-c1cccc(C(=O)NCc2cccc(Cl)c2)c1	nt	-8.3%	nt	9.6%	-4.8%[59 µM]	-11.1%
CN(Cc1ccccc1N1CCCC1)C(=O)c1cc2ccccc2o1	-0.4	39.8µM*	-19.2%	?	nt	nt
COc1ccc(CN2CCNC(=O)C2CC(=O)NCc2cc(C)n(C)n2)c(F)c1 (centres undefined)	-7.3	-8.3%	nt	45.2%	25.1µM*	0.9%
CC(=O)Nc1ccc(C(=O)NNC(=O)c2cc([N+](=O)[O-])cc([N+](=O)[O-])c2)cc1	0.6	-8.0%	5.4%	13.7%	-32.0%	-22.6%
Cc1ccc(-c2nc3ccccc3[nH]2)cc1NC(=O)COc1ccccc1[N+](=O)[O-]	nt	-4.5%	nt	14.0%	2.4%[59 µM]	-24.6%
COCCn1c(=O)c(-c2cc(F)cc(F)c2)nc2cnc(OC)nc21	nt	nt	nt	nt	-2.5%[12.7 µM]	nt

Source: PubChem BioAssay (National Center for Advancing Translational Sciences (NCATS))
